SMILES strings stand for the structures. ± gives the standard deviation of the averaged measurements.

This experiment deals with MDA-MB-231. Description: kynurenine production, fold change vs DMSO IFNg/TNF control; higher = more kynurenine produced (less inhibition). Conditions: pre-treatment time: 18 h then 24 h IFNg/TNF. In outline: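 Fold change over cytokine-stimulated vehicle wells on the same plate is the measure used for kynurenine production, averaged across duplicate plates in the first screening round. MDA-MB-231 cells, seeded 24 h beforehand at 7 × 10^4/well in 96-well plates, were pre-treated 18 h with each natural product in 0.1% DMSO and stimulated 24 h at 37°C with IFNγ (1 U/ml) and TNF (6.25 ng/ml). Supernatants were read at 492 nm following trichloroacetic acid and p-dimethylaminobenzaldehyde treatment, against 0–100 μM standards.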
`CC(C)=CCC[C@](C)(O[C@@H]1O[C@H](CO)[C@@H](O)[C@H](O)[C@H]1O)[C@H]1CC[C@]2(C)[C@@H]1[C@H](O)C[C@@H]1[C@@]3(C)CC[C@H](O)C(C)(C)[C@@H]3[C@@H](O[C@@H]3O[C@H](CO)[C@@H](O)[C@H](O)[C@H]3O[C@@H]3OC[C@@H](O)[C@H](O)[C@H]3O)C[C@]12C` [Notoginsenoside R1] (compound dose: 10 uM): the kynurenine production was determined as 1 ± 0.038.
The result for `C=C1CC[C@@H]2[C@](C)(CO)[C@H](O)CC[C@@]2(C)[C@H]1C/C=C1\C=COC1=O` [Dehydroandrographolide] (compound dose: 10 uM) reads 0.754 ± 0.058.
Turning to `C=C1[C@H](OC(C)=O)[C@@H](O)[C@@H](OC(=O)c2cccnc2)C(C)(C)/C=C/[C@H](C)[C@H](OC(C)=O)[C@@]2(O)C[C@@](C)(OC(C)=O)[C@H](OC(=O)c3ccccc3)[C@@H]2[C@H]1OC(C)=O` [Jatrophane 5] (compound dose: 10 uM), the kynurenine production is 0.90473 ± 0.00055.
The result for `CC(C)C1=CC(=O)C(C)(C2C(O)CC3(C)C4CC=C5C(CCC(OC6OC(CO)C(O)C(O)C6OC6OC(C)C(O)C(O)C6O)C5(C)C)C4(C)C(=O)CC23C)O1` (stereo not given) [Picfeltarraenin IB] (compound dose: 10 uM) reads 0.771 ± 0.23; that for `C=C[C@@]1(C)CC(=O)[C@]2(O)[C@@]3(C)[C@@H](O)CCC(C)(C)[C@@H]3[C@H](O)[C@H](OC(C)=O)[C@@]2(C)O1` [Forskolin] (compound dose: 10 uM), 1.37 ± 0.25.
Then `C=C1C[C@]23C[C@@]1(O)CC[C@H]2[C@@]12C=C[C@H](O)[C@@](C)(C(=O)O1)[C@H]2[C@@H]3C(=O)O` [Gibberellic acid] (compound dose: 10 uM), with 0.799 ± 0.11.
Then `CC(=O)O[C@@H]1CC[C@@]2(C)[C@@H](CC[C@]3(C)[C@@H]2C(=O)C=C2[C@@H]4[C@@H](C)[C@H](C)CC[C@]4(C)CC[C@]23C)[C@@]1(C)C(=O)O` (compound dose: 10 uM), with 1.06 ± 0.062; and `C[C@H](C[C@H](O)[C@H]1OC1(C)C)C1=C2C[C@H](O)[C@H]3[C@@]4(C)CCC(=O)C(C)(C)[C@@H]4CC[C@]3(C)[C@@]2(C)CC1` [Alisol B] (compound dose: 10 uM), with 1.0307 ± 0.00045; and `C=C1CC[C@H]2C(=C)CC[C@H]3C(=C)C(=O)O[C@@H]3[C@@H]12` [Dehydrocostus Lactone] (compound dose: 10 uM), with 0.398 ± 0.079.
On to `CC(C)=CCC[C@@](C)(O)[C@H]1CC[C@]2(C)[C@@H]1[C@H](O)C[C@@H]1[C@@]3(C)CC[C@H](O[C@@H]4O[C@H](CO)[C@@H](O)[C@H](O)[C@H]4O[C@@H]4O[C@H](CO)[C@@H](O)[C@H](O)[C@H]4O[C@@H]4OC[C@@H](O)[C@H](O)[C@H]4O)C(C)(C)[C@@H]3CC[C@]12C` [Notoginsenoside Ft1] (compound dose: 2 uM), for which the kynurenine production worked out at 0.86 ± 0.16.
For the compound `C[C@H]1O[C@@H](Oc2c(-c3cc(O)c(O)c(O)c3)oc3cc(O)cc(O)c3c2=O)[C@@H](O)[C@@H](O)[C@@H]1O` [Myricitrin] (compound dose: 10 uM), the kynurenine production came to 0.694 ± 0.16.
The result for `CC1(C)CC[C@]2(C(=O)O[C@@H]3O[C@H](CO)[C@@H](O)[C@H](O)[C@H]3O)CC[C@]3(C)C(=CC[C@@H]4[C@@]5(C)CC[C@H](O[C@@H]6O[C@H](C(=O)O)[C@@H](O)[C@H](O)[C@H]6O[C@@H]6O[C@H](CO)[C@@H](O)[C@H](O)[C@H]6O)C(C)(C)[C@@H]5CC[C@]43C)[C@@H]2C1` [Ginsenoside Ro] (compound dose: 10 uM) reads 1.05 ± 0.091.
The result for `CC1(C)CCC2(CO)C(=C3C=CC4C5(C)CCC(OC6OC(COC7OC(CO)C(O)C(O)C7O)C(OC7OC(CO)C(O)C(O)C7O)C(O)C6O)CC5C(C)(CO)CC4(C)C3(C)CC2O)C1` (stereo not given) [Clinodiside A] (compound dose: 10 uM) reads 1.03 ± 0.2; that for `C[C@@H]1O[C@@H](OC[C@H]2O[C@@H](Oc3c(-c4ccc(O)cc4)oc4cc(O)cc(O)c4c3=O)[C@H](O)[C@@H](O)[C@@H]2O)[C@H](O)[C@H](O)[C@H]1O` [Kaempferol 3-rutinoside] (compound dose: 10 uM), 0.955 ± 0.049; that for `C=C[C@]1(C)CC[C@@H](C(=C)C)C[C@H]1C(=C)C` [β-Elemene] (compound dose: 10 uM), 0.8 ± 0.11.

Source of the values: the supplement of paper PMC13094657.
